Assay results: PubChem BioAssay (NCI)
Compounds without any hit were thinned out: in the full panel of roughly 83,000, 20% have a hit.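 For each line, cells grew in 96-well plates with the test compound present at a single concentration for 48 hours.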 Calls of active or inactive are those of the source. Rule for the calls: active = growth percent below 10; inactive = the rest.

Experiments:
Experiment in all cases: NCI-60 one-dose screen, 48 h (100 = growth as untreated, 0 = no growth, -100 = all killed)
Details in all cases: 10 µM unless noted
HCT-15 colon = system: HCT-15 colon
HT29 colon = system: HT29 colon
SNB-75 CNS = system: SNB-75 CNS
SNB-19 CNS = system: SNB-19 CNS
U251 CNS = system: U251 CNS
PC-3 prostate = system: PC-3 prostate
SK-MEL-5 melanoma = system: SK-MEL-5 melanoma
UACC-62 melanoma = system: UACC-62 melanoma
LOX IMVI melanoma = system: LOX IMVI melanoma
SK-MEL-28 melanoma = system: SK-MEL-28 melanoma
SK-MEL-2 melanoma = system: SK-MEL-2 melanoma
EKVX NSCLC = system: EKVX NSCLC
SN12C renal = system: SN12C renal
UO-31 renal = system: UO-31 renal
TK-10 renal = system: TK-10 renal
ACHN renal = system: ACHN renal
CAKI-1 renal = system: CAKI-1 renal
A498 renal = system: A498 renal
CCRF-CEM leukemia = system: CCRF-CEM leukemia
MOLT-4 leukemia = system: MOLT-4 leukemia

Measured: growth

COc1cc2nc(Cl)nc(Nc3cccc(C4=Nc5c(N)nc(N)nc5NC(c5ccc(Br)cc5)C4)c3)c2cc1OC (stereo not drawn)
inactive: HT29 colon 19.8% | SNB-75 CNS 84.3% | SNB-19 CNS 28.7% | PC-3 prostate 64.7% | SK-MEL-5 melanoma 75.5% | UACC-62 melanoma 107% | LOX IMVI melanoma 27.6% | SK-MEL-28 melanoma 99.1% | SK-MEL-2 melanoma 94.2% | EKVX NSCLC 97.1% | SN12C renal 99% | UO-31 renal 92.9% | TK-10 renal 114% | ACHN renal 101% | CAKI-1 renal 90.3% | A498 renal 90.6% | CCRF-CEM leukemia 10.9%
active: HCT-15 colon 7.34% | U251 CNS -46.5%

NS(=O)(=O)c1ccc(-n2cc(CN3CCNCC3)nn2)cc1
inactive: HCT-15 colon 104% | HT29 colon 109% | SNB-75 CNS 92.1% | SNB-19 CNS 102% | U251 CNS 105% | PC-3 prostate 102% | SK-MEL-5 melanoma 100% | UACC-62 melanoma 99% | LOX IMVI melanoma 107% | SK-MEL-28 melanoma 111% | SK-MEL-2 melanoma 110% | EKVX NSCLC 104% | SN12C renal 110% | UO-31 renal 92.9% | TK-10 renal 100% | ACHN renal 109% | CAKI-1 renal 95.9% | A498 renal 107% | CCRF-CEM leukemia 109% | MOLT-4 leukemia 103%

COc1ccc(CCOc2cc3c(cc2OC)CCN(C(=O)NCc2cocn2)C3c2ccc(C)cc2C)cc1 (stereo not drawn)
inactive: SNB-75 CNS 39.2% | SNB-19 CNS 22% | PC-3 prostate 20.1% | UACC-62 melanoma 24% | SK-MEL-28 melanoma 38.7% | EKVX NSCLC 39.7% | SN12C renal 19.7% | UO-31 renal 24.7% | TK-10 renal 49.8% | ACHN renal 18.5% | CAKI-1 renal 13.2% | CCRF-CEM leukemia 26.4% | MOLT-4 leukemia 21.8%
active: HCT-15 colon 5.53% | HT29 colon -2.64% | U251 CNS 5.74% | SK-MEL-5 melanoma -43.2% | LOX IMVI melanoma 1.85% | SK-MEL-2 melanoma -7.32% | A498 renal -2.94%

Nc1nc(N)c2c(n1)NC(c1ccc(C(F)(F)F)cc1)CC(c1ccc(Nc3nc(NCCO)nc(N4CCOCC4)n3)cc1)=N2 (stereo not drawn)
inactive: HCT-15 colon 37.2% | HT29 colon 50.4% | SNB-75 CNS 66% | SNB-19 CNS 84% | U251 CNS 45.6% | PC-3 prostate 49.2% | SK-MEL-5 melanoma 64.6% | UACC-62 melanoma 82.2% | LOX IMVI melanoma 49.7% | SK-MEL-28 melanoma 81.7% | SK-MEL-2 melanoma 80.6% | EKVX NSCLC 85.5% | SN12C renal 78.2% | UO-31 renal 80.4% | TK-10 renal 97.5% | ACHN renal 88.3% | CAKI-1 renal 79.7% | A498 renal 72.6% | CCRF-CEM leukemia 35.1% | MOLT-4 leukemia 23.8%

CN(C)C(=O)c1cc(-c2ccc3ncnc(NCc4ccccc4)c3c2)cnc1N
inactive: HCT-15 colon 105% | HT29 colon 101% | SNB-75 CNS 33.4% | SNB-19 CNS 88.7% | U251 CNS 99% | PC-3 prostate 85.7% | SK-MEL-5 melanoma 93.9% | UACC-62 melanoma 89.3% | LOX IMVI melanoma 75% | SK-MEL-28 melanoma 91.4% | SK-MEL-2 melanoma 95.2% | EKVX NSCLC 47.9% | SN12C renal 56.7% | UO-31 renal 50.6% | TK-10 renal 21.9% | ACHN renal 69.2% | CAKI-1 renal 27.2% | CCRF-CEM leukemia 88% | MOLT-4 leukemia 96.8%
active: A498 renal -2.78%

COc1cc2oc(-c3cccc(NC(=O)c4cc(N)ccc4Cl)c3)cc(=O)c2c(OC)c1OC
inactive: HCT-15 colon 85.7% | HT29 colon 110% | SNB-75 CNS 101% | SNB-19 CNS 100% | U251 CNS 101% | PC-3 prostate 97.9% | SK-MEL-5 melanoma 75.3% | UACC-62 melanoma 94.4% | LOX IMVI melanoma 87.1% | SK-MEL-28 melanoma 108% | SK-MEL-2 melanoma 110% | EKVX NSCLC 91.4% | SN12C renal 100% | UO-31 renal 80.9% | TK-10 renal 98.3% | ACHN renal 95% | CAKI-1 renal 87.9% | A498 renal 82.6% | CCRF-CEM leukemia 64.9% | MOLT-4 leukemia 72.8%

CCCCCCCn1cc2c(N[C@H](C)c3ccccc3)ncnc2n1
inactive: HCT-15 colon 91.5% | HT29 colon 113% | SNB-75 CNS 92.2% | SNB-19 CNS 94.3% | U251 CNS 102% | PC-3 prostate 92.6% | SK-MEL-5 melanoma 109% | UACC-62 melanoma 80.6% | LOX IMVI melanoma 99.2% | SK-MEL-28 melanoma 108% | SK-MEL-2 melanoma 123% | EKVX NSCLC 88.2% | SN12C renal 99.2% | UO-31 renal 78.3% | TK-10 renal 126% | ACHN renal 102% | CAKI-1 renal 88.2% | A498 renal 87.6% | CCRF-CEM leukemia 99.6% | MOLT-4 leukemia 102%

CCN1CCN(C(=O)[C@]23CCC(C)(C)C[C@H]2C2=CC[C@@H]4[C@@]5(C)Cc6c([nH]c7ccccc67)C(C)(C)[C@@H]5CC[C@@]4(C)[C@]2(C)CC3)CC1
inactive: HCT-15 colon 79.6% | HT29 colon 88.3% | SNB-75 CNS 87.3% | SNB-19 CNS 91.9% | U251 CNS 83.1% | PC-3 prostate 75.3% | SK-MEL-5 melanoma 97.3% | UACC-62 melanoma 94.8% | LOX IMVI melanoma 76% | SK-MEL-28 melanoma 95.5% | SK-MEL-2 melanoma 104% | EKVX NSCLC 90% | SN12C renal 81.7% | UO-31 renal 75.8% | TK-10 renal 119% | ACHN renal 85% | CAKI-1 renal 65% | A498 renal 97.5% | CCRF-CEM leukemia 80%

O=C(Nc1nonc1-c1ccccc1)c1ccc(C(F)(F)F)cc1
inactive: HCT-15 colon 80.6% | HT29 colon 103% | SNB-75 CNS 104% | SNB-19 CNS 62% | U251 CNS 70.1% | PC-3 prostate 71.7% | SK-MEL-5 melanoma 65.6% | UACC-62 melanoma 56% | SK-MEL-28 melanoma 77.5% | SK-MEL-2 melanoma 65.3% | EKVX NSCLC 84.6% | SN12C renal 71.7% | UO-31 renal 91.4% | TK-10 renal 146% | ACHN renal 82.1% | CAKI-1 renal 85.5% | A498 renal 95.6% | CCRF-CEM leukemia 50.8% | MOLT-4 leukemia 69.1%
active: LOX IMVI melanoma -46.7%

Cc1ccc(C2=NN(C)C(=O)C3(CCCC3)C2)cc1
inactive: HCT-15 colon 101% | HT29 colon 106% | SNB-75 CNS 93.5% | SNB-19 CNS 105% | U251 CNS 103% | PC-3 prostate 102% | SK-MEL-5 melanoma 101% | UACC-62 melanoma 98.5% | LOX IMVI melanoma 100% | SK-MEL-28 melanoma 103% | SK-MEL-2 melanoma 110% | EKVX NSCLC 102% | SN12C renal 101% | UO-31 renal 95.5% | TK-10 renal 97.3% | ACHN renal 110% | CAKI-1 renal 100% | A498 renal 89.4% | CCRF-CEM leukemia 111% | MOLT-4 leukemia 102%

CCCCNNC(=O)c1ccc(-c2cccc(F)c2F)cc1
inactive: HCT-15 colon 55.1% | HT29 colon 10.6% | SNB-75 CNS 80.7% | SNB-19 CNS 54.6% | U251 CNS 36% | PC-3 prostate 45.9% | LOX IMVI melanoma 21.8% | SK-MEL-28 melanoma 25.7% | SK-MEL-2 melanoma 26.8% | EKVX NSCLC 45.3% | SN12C renal 56.3% | TK-10 renal 13.3% | ACHN renal 22.4% | CAKI-1 renal 30.9% | CCRF-CEM leukemia 27.4% | MOLT-4 leukemia 27.7%
active: SK-MEL-5 melanoma 5.84% | UACC-62 melanoma 8.48% | UO-31 renal 3.46% | A498 renal -6.27%

O=C(Nc1nc2ccc([N+](=O)[O-])cc2s1)Nc1ccccc1Br
active: PC-3 prostate 3.13% | SK-MEL-5 melanoma -3.21%
inactive: HCT-15 colon 24.3% | HT29 colon 44.9% | SNB-75 CNS 77.3% | SNB-19 CNS 20.5% | U251 CNS 10.6% | UACC-62 melanoma 32.3% | LOX IMVI melanoma 44.8% | SK-MEL-28 melanoma 48.8% | SK-MEL-2 melanoma 48.1% | EKVX NSCLC 35.3% | SN12C renal 23.4% | UO-31 renal 43.4% | TK-10 renal 81.1% | ACHN renal 47.3% | CAKI-1 renal 64.1% | A498 renal 21.4% | CCRF-CEM leukemia 37.6% | MOLT-4 leukemia 27.1%

CCn1c(SCC(=O)Nc2cccc(C(=O)/C=C/c3ccccc3Cl)c2)nc2ccccc2c1=O
inactive: HCT-15 colon 55.2% | HT29 colon 67.1% | SNB-75 CNS 89.5% | SNB-19 CNS 82.3% | U251 CNS 73.4% | PC-3 prostate 75.4% | SK-MEL-5 melanoma 93.5% | UACC-62 melanoma 79.9% | LOX IMVI melanoma 27.6% | SK-MEL-28 melanoma 98.3% | SK-MEL-2 melanoma 110% | EKVX NSCLC 85.8% | SN12C renal 88.4% | UO-31 renal 68% | TK-10 renal 125% | ACHN renal 97% | CAKI-1 renal 84.6% | A498 renal 94% | CCRF-CEM leukemia 77.8% | MOLT-4 leukemia 93.2%

COc1ccc(Cn2cc3c(c2-c2cc(OC)c(OC)c(OC)c2)CCc2c(CN4CCCC4)noc2-3)cc1
inactive: HCT-15 colon 21.1% | SNB-19 CNS 22% | U251 CNS 22.4% | PC-3 prostate 29% | SK-MEL-5 melanoma 20.7% | UACC-62 melanoma 15.8% | LOX IMVI melanoma 34.6% | SK-MEL-28 melanoma 60.9% | SK-MEL-2 melanoma 57.1% | EKVX NSCLC 38.1% | SN12C renal 36.6% | UO-31 renal 35.9% | TK-10 renal 69.6% | ACHN renal 45.7% | CAKI-1 renal 35.9% | CCRF-CEM leukemia 16.3% | MOLT-4 leukemia 18.3%
active: HT29 colon 8.73% | SNB-75 CNS -2.12% | A498 renal -1.61%

CCNC(=O)N1CCc2cc(OC)c(OCCc3ccc(OC)nc3)cc2C1c1ccc(C)cc1C (stereo not drawn)
inactive: SNB-75 CNS 45.8% | SNB-19 CNS 25.7% | U251 CNS 11.1% | PC-3 prostate 26.8% | UACC-62 melanoma 25.6% | SK-MEL-28 melanoma 41.5% | EKVX NSCLC 39.3% | SN12C renal 30.5% | UO-31 renal 28.5% | TK-10 renal 44.8% | ACHN renal 25% | CAKI-1 renal 18.1% | CCRF-CEM leukemia 27% | MOLT-4 leukemia 22.6%
active: HCT-15 colon 6.9% | HT29 colon 1.6% | SK-MEL-5 melanoma -31.6% | LOX IMVI melanoma 3.95% | SK-MEL-2 melanoma 1.68% | A498 renal -12.2%

Cc1nn(-c2ccccc2)c2ncnc(N/N=C/c3ccccc3O)c12
inactive: HCT-15 colon 21.3% | HT29 colon 24.6% | SNB-19 CNS 17.5% | U251 CNS 11.2% | PC-3 prostate 25.9% | SK-MEL-28 melanoma 23.2% | SK-MEL-2 melanoma 35.4% | EKVX NSCLC 23.7% | TK-10 renal 40.6% | A498 renal 58.4% | MOLT-4 leukemia 14.3%
active: SNB-75 CNS 5.46% | SK-MEL-5 melanoma -70.2% | UACC-62 melanoma -11.2% | LOX IMVI melanoma 2.3% | SN12C renal 8.87% | UO-31 renal -25.8% | ACHN renal 3.52% | CAKI-1 renal 3.12% | CCRF-CEM leukemia 8.92%
